From ChEMBL document CHEMBL3988442, “University of Dundee, Small-Polar-MMV Screening Library” (2021)
About 13,000 (27%) of roughly 48,000 compounds showed an effect of 50% or more. The list shows a part of the results.

system: Wolbachia pipientis; experiment: Anti-Wolbachia Cell-Based Screen; type: functional; design: scale not given: in the data most compounds retested in dose-response had high values; conditions: 5 µM

| SMILES | Percent Effect [%] |
| --- | --- |
| FC(F)(F)COCCN1CCCC(c2noc(C3CC3)n2)C1 (centres undefined) | 7.435 |
| O=C1CCNc2ccc(F)cc2CN1Cc1ccccc1 | 102.2 |
| O=C(N[C@H]1CC[C@H](O)CC1)c1ccc2nc(-c3ccccc3)cn2c1 | -19.25 |
| N#Cc1cccc(N2CCC(CO)(CCOc3ccccc3)CC2)n1 | -8.445 |
| CNC(=O)C1CCCCN1C(=O)c1sc(-c2ccc(C)o2)nc1C (centres undefined) | 8.745 |
| Br.Cc1cc(C)nc(NCCC(=O)NCCn2ccnc2C)n1 | 178 |
| CN(CCN1CCOCC1)C(=O)C1(c2ccc(F)cc2F)CCC1 | 9.471 |
| CCc1cc(=O)[nH]c2nnc(SCC(=O)OC)n12 | -19.07 |
| Cc1cnn(CCNCC(=O)Nc2ccc(Cl)cn2)c1 | 6.715 |
| CSc1nsc(NC(=O)N2CCc3ccccc3C2)n1 | 111 |
| CN(Cc1n[nH]c(=O)n1Cc1ccco1)S(C)(=O)=O | 13.53 |
| Cc1ocnc1C(=O)N1CCC(c2nccn2Cc2ccncc2)CC1 | 10.72 |
| O=C1CN(C(=O)c2cc(Cl)ccc2F)c2ccncc2N1 | -25.93 |
| O=C(c1cccs1)N1CCC(Cn2nc(-c3ccco3)ccc2=O)CC1 | -6.925 |
| CC1CN(C(=O)NCCn2ccnc2)CCO1 (centres undefined) | -11.62 |
| Cc1cc(C)n(C2CN(CC(=O)NCC(C)(C)N3CCOCC3)C2)n1 | 4.363 |
| COc1ccc(CN(C(=O)C2CCCO2)c2ccncc2)cc1 (centres undefined) | -15.48 |
| COCCn1ccc(NC(=O)Nc2ccccc2)n1 | 3.766 |
| Cc1ccc(N2CCCN(C(=O)C(C)OCC3CC3)CC2)nn1 (centres undefined) | -0.6 |
| CCNC(=O)c1ccnc(NCC2COc3cc(OC)ccc3C2)c1 (centres undefined) | -7.933 |
| O=c1n(Cc2ccc(F)cc2)nc2ncccn12 | 93 |
| Cn1cc(C(=O)N2CCOc3cc(F)ccc32)ccc1=O | -3.875 |
| O=C(COc1ccc(C(F)(F)F)cc1)NS(=O)(=O)c1cccnc1 | -2.745 |
| Cc1ccsc1[C@@H]1CCN(C(=O)Cn2cc3ccccc3n2)C[C@H]1O | -6.576 |
| COc1ccc(-c2cccc(-c3ccn(CC4COCCO4)n3)c2)nn1 (centres undefined) | -12.89 |
| O=C(c1sccc1C1CC1)N1CCCN(Cc2cscn2)CC1 | 113.8 |

| SMILES | Percent Effect [%] |
| --- | --- |
| O=C(N1CCOCC1)[C@@]12CCO[C@@H]1CCN(Cc1ccccc1F)C2.O=C(O)C(F)(F)F | 14.16 |
| COc1c(C2CCCN2C(=O)c2sc(C)nc2C)c(C)nn1C (centres undefined) | 94.35 |
| Cn1nccc1C1CCN(Cc2ccn(-c3ccccc3)n2)CC1 | -5.293 |
| O=C(CCC(=O)c1cccs1)NC1(C(=O)NCC2CC2)CCCC1 | 1.426 |
| COCC(=O)N1CCC2(CCC2N(C)Cc2ccco2)CC1.O=C(O)C(F)(F)F (centres undefined) | -4.207 |
| Cn1ccc(C(=O)N2CCN(c3ccccn3)CC2)cc1=O | 94.46 |
| Cc1cc(CN(C)C(=O)CNS(=O)(=O)c2cccs2)no1 | -1.596 |
| CCc1nnc2n1CCN(C(=O)c1ccc(C(F)(F)F)nc1C)C2 | 5.32 |
| Cc1ccc(F)cc1S(=O)(=O)NCc1cccc(CS(C)(=O)=O)c1 | -14.38 |
| COc1ccc(OCc2nc3cc4c(cc3c(=O)o2)OCCCO4)cc1 | -25.33 |
| CC1c2ncc(Cn3cncn3)n2CCN1C(=O)c1ccsc1 (centres undefined) | 106 |
| CCN1CCCC1CNC(=O)CCc1cccs1 (centres undefined) | -0.4602 |
| COc1ccc(Cl)cc1CN1CC(n2cccn2)C1 | -1.811 |
| Cc1cc(C#N)ccc1S(=O)(=O)NCc1cnc(N(C)C)n1C | -10.13 |
| Cc1cnn(C2CCCN(C(=O)c3ccc(-n4cccn4)nc3)C2)c1 (centres undefined) | 95.03 |
| COc1ncccc1NC(=O)N1CCC(CNC(C)=O)CC1 | 2.478 |
| Cc1cccc(CN2CCCC(c3nccs3)C2)n1 (centres undefined) | 160.1 |
| CC(C)c1nc(N2CCC(N3CCSCC3)CC2)c2cnn(C)c2n1 | 102.9 |
| CN1CCCC1CNC(=O)CCCOCc1ccccc1 (centres undefined) | -8.407 |
| COc1ccccc1OCC(=O)NCc1ncc(C)c(OC)c1C | 12.71 |
| NC(=O)C1CN(Cc2c(O)ccc3oc4c(c23)CCCC4)CCO1 (centres undefined) | -16.77 |
| CCCN(C(=O)CS(=O)(=O)c1ccccc1)c1cccc(C)c1 | -28.2 |
| CC(C)CN1C(=O)C2(CCN(CC3CCOCC3)C2)c2ccccc21.O=C(O)C(F)(F)F (centres undefined) | 3.565 |
| CC(C)c1ncc(CN2C[C@@H](CN3CCCN(C)CC3)[C@@H](CO)C2)cn1 | -6.838 |
| Cc1nc(C(=O)N2CCc3c(nc(-c4ccncc4)[nH]c3=O)C2)cs1 | -11.53 |
| CC1CCN(CCNC(=O)C2CCN(C(=O)NC(C)C)CC2)CC1 | 10.9 |

| SMILES | Percent Effect [%] |
| --- | --- |
| COCCNc1ncc(-c2onc(C)c2C)c(-c2ccco2)n1 | 94.53 |
| CN1CC2(CCN(C(=O)c3[nH]cnc3-c3ccccc3)C2)OC1=O (centres undefined) | -16.32 |
| CS(=O)(=O)NCCC(=O)NC1CCc2nccn2C1 (centres undefined) | -6.555 |
| CCOc1cc2c(cc1CN1CCC3(CCCNC3=O)C1)CCC2 (centres undefined) | 106.5 |
| O=C(c1cccc(Cl)c1)N1CC[C@@H](N2CCC(O)CC2)[C@H](O)C1 | -1.425 |
| N#CCC(=O)NCc1nnc2n1CCN(Cc1nccs1)C2 | -14.07 |
| CNC(=O)NC(=O)CNC(CC(F)(F)F)c1ccc(F)cc1 (centres undefined) | 13.05 |
| CN(Cc1ccco1)C(=O)C1=NN(C)C(=O)CC1 | 140.7 |
| O=C(O)CCc1cc2n(n1)CCCN(C(=O)c1cc3ccccc3s1)C2 | 6.416 |
| CCCn1ccnc1-c1nccn1CCN(C)C | -8.104 |
| CC(C)NC(=O)N1CCN(S(=O)(=O)C2CC2)CC2(CNC(=O)C2)C1 (centres undefined) | 10.45 |
| CCOCCC(=O)N(Cc1ccncc1)C(C)CC (centres undefined) | -2.407 |
| CC1COCCN1Cc1nc(-c2ccc(Br)s2)no1 (centres undefined) | 104.9 |
| Cc1nn(C(C)C)c(C)c1NC(=O)c1ccc(F)cc1 | -6.824 |
| CC1c2ncc(CN3CCN(C)CC3)n2CCN1Cc1cnn(C)c1.O=C(O)C(F)(F)F.O=C(O)C(F)(F)F.O=C(O)C(F)(F)F (centres undefined) | 96.74 |
| CN(Cc1ccc(Cl)s1)C(=O)CN(C)C1CCCc2ccccc21 (centres undefined) | -6.291 |
| N#Cc1cc(F)c(NCCc2ccc(S(N)(=O)=O)cc2)c(F)c1 | 2.812 |
| Cc1nc(CN2CCOC(CNc3cccnn3)C2)oc1C (centres undefined) | 3.025 |
| N#Cc1cnc(N2CCC3(CC2)OCCO3)nc1N | 125 |
| COCCNC(=O)c1ccc2ccc(N(C)CC3CC3)n2c1 | 103.1 |
| CNS(=O)(=O)c1ccc(CNC(=O)Nc2cc(C)on2)s1 | -23.04 |
| COc1ccccc1C(C)(C)NCc1ccco1 | -0.6951 |
| c1cc2c(cc1-c1noc3c1CN(C1CCSCC1)CC3)OCO2 | -0.3794 |
| CCCc1nnc(N(C)CC2CCN(CC(C)C)C2)o1 (centres undefined) | 22.96 |
| O=C(Nc1ccc(-c2cscn2)cc1)C1CCCN(Cc2ccon2)C1 (centres undefined) | -5.748 |
| Cc1oc(-c2ccccc2)nc1C(=O)NC1=NCCS1 | -10.94 |

| SMILES | Percent Effect [%] |
| --- | --- |
| c1coc(-c2nnc([C@H]3CCN(Cc4ccc5c(c4)OCO5)C3)o2)c1 | -14.45 |
| O=C(NCc1cnc2n1CCN(Cc1ccoc1)C2)c1ccno1.O=C(O)C(F)(F)F | 0.5733 |
| CN1CC(=O)N(c2ccccc2)CC12CCN(Cc1nccn1C)C2.O=C(O)C(F)(F)F.O=C(O)C(F)(F)F (centres undefined) | -13.15 |
| Cc1nc2cc(C3CCCCN3C(=O)C3CC3)nn2c(O)c1C (centres undefined) | 136.9 |
| CC(C)N1CCC(c2nccnc2Nc2cnccn2)CC1 | 128.3 |
| Cn1ncc(Cl)c1C(=O)NCCN1CCC(O)(c2ccc(F)cc2)CC1 | 129.2 |
| Cn1nc(CNC(=O)c2cccc(C(F)(F)F)c2)c2c1CCOC2 | 111.4 |
| O=C(NCc1nnc2n1CCCCC2)N(Cc1ccncc1)C1CC1 | -19.08 |
| NC(=O)c1cnn2c1NCC(CNC1(c3ccccc3)CCC1)C2 (centres undefined) | 91.1 |
| CCC(=O)NCC(Cc1cccc(F)c1)n1cccc1 (centres undefined) | -1.872 |
| Cc1nc(C(C)C)sc1C(=O)N(C)CCCc1cnn(C)c1 | -1.065 |
| Cc1cccc(CS(=O)(=O)CC(=O)NCCCOC(C)C)c1 | -2.072 |
| Cc1cccc(C(C)CNC(=O)N2CCC3(C2)OCCO3)c1 (centres undefined) | -6.289 |
| CCOc1ccc([C@@H]2N[C@H](c3nccs3)Cc3ccsc32)cc1OC | 113.5 |
| CC(=O)N1CCc2ccc(NC(=O)c3cn(C)nn3)cc2C1 | 105.1 |
| CN(C)c1cc(CNC(=O)Nc2nnc(C3CC3)s2)ccn1 | 137.2 |
| COCCN1CC2(CCCN(C(=O)CCCc3cccs3)C2)CCC1=O (centres undefined) | -3.205 |
| Cc1cc(C)n(C2CCCN(C(=O)c3c(C)c(C)n[nH]c3=O)C2)n1 (centres undefined) | -2.25 |
| Cc1cc(Oc2ccccc2)nc(C2CCN(CCO)CC2)n1 | 153.9 |
| Fc1cccc(N2CCCC3(CN(Cc4ccco4)CCO3)C2)c1.O=C(O)C(F)(F)F.O=C(O)C(F)(F)F (centres undefined) | -7.933 |
| O=C(Cc1cccnc1)N1CCCC(c2cc(C(F)(F)F)[nH]n2)C1 (centres undefined) | -6.416 |
| COc1ccc(F)cc1C(=O)N1CCC2(CCC(=O)N(C(C)C)C2)CC1 | -13.7 |
| CNS(=O)(=O)c1ccc(C(=O)N2CCCC2Cc2ccccc2)o1 (centres undefined) | 9.44 |
| CN(Cc1ccco1)C[C@H]1OC[C@@H]2CCN(Cc3ccsc3)C[C@@H]21.O=C(O)C(F)(F)F.O=C(O)C(F)(F)F | -7.864 |
| COc1cc2nc(C)n(CC(=O)NCCCN(C)C)c(=O)c2cc1OC | 20.74 |
| CCc1cc(CNC(=O)c2cc(NC(=O)C(C)C)ccc2Cl)[nH]n1 | -9.115 |
